# Rows were chosen to be rich in hits. Some 1.6% of all compounds tested hit in one or more screens of this group.
# KCNQ2 block – KCNQ2 (rat) channel inhibition. hit rate 1.1% among 310,000. CHO-K1 KCNQ2, FluxOR thallium flux, 20 min; stronger effect = lower value. B-score at 10 µM. O88943;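 active means fluorescence ratio B-score at most minus 3 library SDs, with starting brightness B-score within 2 library SDs, cut at about -5.5 in these data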
# Target sequence (O88943 whole entry, looked up): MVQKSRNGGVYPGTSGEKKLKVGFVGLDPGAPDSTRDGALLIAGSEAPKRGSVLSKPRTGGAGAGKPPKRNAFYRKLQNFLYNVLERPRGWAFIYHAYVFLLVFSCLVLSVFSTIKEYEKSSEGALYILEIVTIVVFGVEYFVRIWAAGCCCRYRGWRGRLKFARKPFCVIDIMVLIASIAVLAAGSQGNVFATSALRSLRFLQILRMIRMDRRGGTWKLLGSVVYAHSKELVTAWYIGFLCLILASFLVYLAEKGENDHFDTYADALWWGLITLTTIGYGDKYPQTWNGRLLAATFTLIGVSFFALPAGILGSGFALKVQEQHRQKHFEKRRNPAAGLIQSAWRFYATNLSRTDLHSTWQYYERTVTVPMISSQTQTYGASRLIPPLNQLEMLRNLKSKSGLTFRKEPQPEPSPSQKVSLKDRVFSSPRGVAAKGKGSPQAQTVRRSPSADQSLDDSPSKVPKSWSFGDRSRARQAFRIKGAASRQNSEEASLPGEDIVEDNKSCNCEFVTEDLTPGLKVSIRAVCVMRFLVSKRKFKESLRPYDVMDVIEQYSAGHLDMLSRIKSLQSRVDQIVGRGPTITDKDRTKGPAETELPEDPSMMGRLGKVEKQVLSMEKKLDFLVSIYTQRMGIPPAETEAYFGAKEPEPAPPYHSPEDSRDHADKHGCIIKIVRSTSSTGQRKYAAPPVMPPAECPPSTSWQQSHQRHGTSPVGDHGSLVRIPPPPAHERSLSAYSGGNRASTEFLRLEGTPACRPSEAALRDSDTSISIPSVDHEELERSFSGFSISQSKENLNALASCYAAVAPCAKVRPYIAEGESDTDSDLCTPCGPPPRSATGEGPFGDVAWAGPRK
# KCNQ2 pot – KCNQ2 (rat) channel potentiation; B-score at 10 µM; O88943; CHO-K1 KCNQ2, FluxOR thallium flux fluorescence; stronger effect = higher value; AID 2239; hit rate 0.54% among 310,000;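 active means fluorescence ratio B-score at least 3 SD of library B-scores, with initial fluorescence B-score within 3 of them, cut at about 5.3 in these data; same plate scores as AID 2156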;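 further: B-score of peak minus minimum over baseline fluorescence ratio after K+ and Tl+ stimulus; positive B-score means potentiation of KCNQ2 with more thallium influx and brighter signal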
# Active calls of the source: *; i = inactive; nt = no result given.
SMILES,KCNQ2 block,KCNQ2 pot
CCOC(=O)c1c(CN(C)C)n(-c2ccccc2)c2cc(Br)c(OC)cc12,-6.2*,-6.2
COc1ccc(CN(C)CC2CCCN(CCc3ccc(F)cc3)C2)c(OC)c1OC (configuration not stated),i,nt
COc1ccc(-n2cnnc2SCc2ncc(-c3ccccc3)o2)cc1,i,0.91
O=C(Nc1nccs1)c1ccc2ccccc2c1,i,1.3
Cc1ccccc1S(=O)(=O)Cc1ccc(C(=O)NCc2ccccc2)o1,i,nt
O=C(C[n+]1cc(Br)cc(Br)c1)c1ccc(Cl)cc1,i,nt
CC1CC2(CCCCC2)Nc2ccc3ccccc3c21 (configuration not stated),i,nt
CC(C)CNC(=O)c1oc2ccccc2c1COc1ccccc1,-6.4*,-6.4
COc1ccc(S(=O)(=O)Nc2ccc(F)cc2)cc1N(C)S(=O)(=O)c1ccc(Cl)cc1,i,nt
CCn1c(CC(=O)Nc2ccc(C)cc2)nnc1SCC(=O)NCc1ccccc1,i,nt
COc1ccc(N2C(=O)C3CCCN3C2c2ccccc2)cc1Cl (configuration not stated),i,nt
CC(Nc1ncnc2ccccc12)c1ccccc1 (configuration not stated),i,2.4
CC1CC(NC(=O)Cc2ccc(Br)cc2)CC(C)(C)C1 (configuration not stated),-5.7*,-5.7
COc1ccc(OCCNS(=O)(=O)c2ccc3oc4ccccc4c3c2)cc1,i,0.01
Cc1c(Cl)cccc1-n1c(SCC(=O)NCc2ccccc2Cl)nnc1-c1ccncc1,-6.4*,-6.4
Cc1ccccc1CSCCNC(=O)CSCc1ccc([N+](=O)[O-])cc1,-6.4*,-6.4
Cc1c(Cl)cccc1NC(=O)CNc1cccc(C(F)(F)F)c1,-6*,-6
CN(CC(=O)Nc1ccc2c(c1)CCC2)CC(=O)Nc1ccccc1Br,i,nt
Cc1nn2c(N3CCN(C)CC3)cc(C(C)(C)C)nc2c1-c1ccccc1,i,nt
S=c1[nH]nc(-c2cc3c(s2)-c2ccccc2CC3)o1,i,16*
Brc1ccccc1-c1nnc(COc2cccc3cccnc23)o1,i,nt
CC(C)(C)OC(=O)NCCc1nnc(SCc2ccccc2Cl)o1,i,nt
O=c1c2cnn(-c3ccccc3)c2nc(-c2cccs2)n1-c1cccc(Cl)c1,-7.5*,-7.5
Cc1cc(C)cc(OC(C)C(=O)Nc2ccc3c(c2)n(C)c(=O)n3C)c1 (configuration not stated),i,0.68
CC(C)(C)C(=O)Nc1c2c(nn1-c1ccc(F)cc1)CSC2,i,0.03
SMILES,KCNQ2 block,KCNQ2 pot
O=C(c1ccc(F)cc1)N(NC(=O)C(O)(c1ccccc1)c1ccccc1)c1ccccc1,i,nt
CC(NC(=O)Cc1cccs1)C(c1cccs1)N1CCN(c2ccccc2)CC1 (configuration not stated),i,8.2*
CCOC(=O)N1CCN(C(=O)COc2ccc(S(=O)(=O)Nc3ccc(OCC)cc3)cc2)CC1,i,0.05
COc1ccc(CC(=O)Nn2c(-c3ccccc3)nc3ccccc3c2=O)cc1,i,9.9*
CSCCC(NC(=O)COc1ccccc1)C(=O)NC1CCC(C)CC1 (configuration not stated),i,nt
Cc1cc(C)n(CCCNC(=O)c2cc(COc3ccc(C)c(C)c3)on2)n1,i,nt
C/C(CCN1CCc2nc(-c3ccccc3)c(-c3ccccc3)cc2C1)=N\O[C@H](C)c1cn([C@H](CO)Cc2ccccc2)nn1,i,nt
O=C(NC(Cc1ccccc1)C(=O)N1CCCCCC1)c1ccccc1 (configuration not stated),i,nt
CCSCCOC(=O)C1=C(C)NC(=O)NC1c1ccc2c(c1)OCO2 (configuration not stated),i,0.72
COc1ccccc1CNC(=O)C1CCC(CNS(=O)(=O)c2cccc3cccnc23)CC1 (configuration not stated),i,nt
CCNC(=S)Nc1scc(-c2ccccc2)c1C(=O)OCC,i,12*
CN(C)CCN1C(=O)c2oc3ccc(Cl)cc3c(=O)c2C1c1cccc(Br)c1 (configuration not stated),-6.3*,-6.3
CCOC(=O)c1c(NC(=S)NCCc2ccccc2)sc2c1CC(C(C)C)OC2 (configuration not stated),i,7.5*
CCCCNC(=S)Nc1ccc(Oc2ccccc2)cc1,i,nt
CCN(CC)S(=O)(=O)c1cccc(-c2nnc(-c3ccc(C)cc3)o2)c1,i,nt
COc1ccc(/C(N)=N/OC(=O)CSc2ccccc2)cc1OC,-6*,-6
O=C(c1ccc(Br)cc1)N1CCN(Cc2ccccc2)CC1,i,nt
CSc1nc(C)c(CCOC(=O)c2ccccc2)c(=O)[nH]1,i,nt
CCCC(c1nnnn1CS(=O)(=O)c1ccc(C)cc1)N1CCN(c2ccc(F)cc2)CC1 (configuration not stated),i,nt
CCN(CC)S(=O)(=O)c1ccc(N2CCCC2)c(NC(=O)c2ccc(OC)cc2OC)c1,i,nt
COc1cc(/C=C(/C(=O)c2cccs2)c2nc3ccccc3[nH]2)ccc1O,-7.6*,-7.6
O=C(CCCCCN1C(=O)[C@@H]2Cc3ccccc3CN2C1=O)Nc1cccc(F)c1,-5.8*,-5.8
CC1=C(/C=C/C(C)=C/C=C/C(C)=C\C(=O)O)C(C)(C)CCC1,-7.7*,-7.7
CSc1ccc(S(=O)(=O)NCc2ccccc2C)cc1,-6.1*,-6.1
OCCN1CCN(c2nc(-c3ccccc3)c3cc(Cl)ccc3n2)CC1,i,nt
SMILES,KCNQ2 block,KCNQ2 pot
COc1cc(OC)c(C(=O)N2CCN(c3ccccn3)CC2)cc1OC,i,nt
O=C(COc1ccc(Br)cc1)NCCCNC(=O)c1cnccn1,i,nt
CC1CN(Cc2nc3c(c(=O)n(C)c(=O)n3C)n2CC(O)CO)CC(C)O1 (configuration not stated),i,nt
CCOC(=O)CC1COCCN1Cc1cn[nH]c1-c1ccc2c(c1)OCO2 (configuration not stated),i,0.25
CCOC(=O)Cn1c(S(=O)(=O)Cc2ccc(Cl)cc2)nc(-c2ccccc2)c1-c1ccccc1,-6.5*,-6.5
COc1ccc(OCCN(C)Cc2ccccc2)cc1,i,nt
O=c1c2ccccc2ncn1Cc1ccco1,i,nt
COc1ccc(-c2n(Cc3ccccc3)c3ccccc3[n+]2Cc2ccccc2)cc1,-6*,-6
O=C(c1ccccc1)N(Cc1ccccc1)Cc1ccccc1,-6.3*,-6.3
O=C(Nc1ccc(F)cc1F)c1sccc1SCc1cccc(C(F)(F)F)c1,-5.9*,-5.9
COc1cc(C=C(c2nc3ccccc3s2)c2nc3ccccc3s2)ccc1O,-6*,-6
Clc1cccc(/C=N/Nc2nnc(Cl)c3ccccc23)c1,i,nt
Cc1ccc(C(=O)N2c3ccccc3N(Cc3ccccc3)C(=O)C2(C)C)cc1,-5.6*,-5.6
Cc1ccc(C(=O)N/N=c2\sc3ccccc3n2C)cc1,i,12*
CC(C)(C)CC(=O)Nc1nnc(-c2cccs2)s1,i,0.33
CCN(CC)CCN(C(=O)c1ccc2c(c1)CCCC2)c1nc2c(C)cccc2s1,-8.1*,-8.1
COc1ccc(C2C(C(=O)OCC(=O)Nc3ccc(C)cc3)CCC(=O)N2c2ccc(OC)cc2)cc1 (configuration not stated),i,nt

# Screens deposited in PubChem by Johns Hopkins Ion Channel Center.
